From the supplement of paper PMC6555819

Experiments:
Assay in all cases: PBM binding z-score (relative to random genomic background probes); higher = stronger binding; sequences stand for … in GC…GCGATTGACAGCGTAGAATGAAGG
[1] = system: RARb homodimer (NR concentration 270 nM)
Outline: (§1)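 Random background probes are the reference for binding z-scores. These scores derive from regression-normalized fluorescence on custom Agilent 4×180K protein-binding microarrays incubated 1 h with ligand-free nuclear receptor dimers. Binding was detected with antibodies against each partner (one per run).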

[2] = system: RARg:RXRa (NR concentration 270 nM, RXRa partner concentration 90 nM)
Outline: as §1

[3] = system: RARg homodimer (NR concentration 270 nM)
Outline: as §1

[4] = system: RXRa DBDmut IVT, anti-RXR (DBD mutation: RXRa K156A/R161A, NR concentration 90 nM)
Outline: as §1

[5] = system: RXRa homodimer (NR concentration 180 nM)
Outline: as §1

[6] = system: THRa:RXRa (NR concentration 90 nM, RXRa partner concentration 90 nM)
Outline: as §1

[7] = system: THRa homodimer (NR concentration 90 nM)
Outline: as §1

[8] = system: VDR homodimer (NR concentration 270 nM)
Outline: as §1

Sequence	PBM binding z-score [1]	PBM binding z-score [2]	PBM binding z-score [3]	PBM binding z-score [4]	PBM binding z-score [5]	PBM binding z-score [6]	PBM binding z-score [7]	PBM binding z-score [8]
GCGACTGGGGCATCGGCAGGTTACCATAACTTAA	1.07	1.17	0.592	-0.207	0.141	1.11	0.42	-0.113
TCATATACGTAAACAGGTGAAAGTCCGTAAGTTA	0.865	0.708	0.405	1.91	0.88	0.985	0.342	0.357
TAGCCTAGGTCAGATTGGGCCAGTATACGCTATA	2.06	2.79	3.72	-0.225	1.25	3.56	-0.0542	-0.257
CTACCAAGGTGAACAAGGTAGTTGATTACTATTC	0.762	0.87	0.957	0.172	0.815	1.75	0.665	-0.336
GCGACTCGGGCAAAGCAGGTTACCATAAGGTTGG	0.473	0.453	0.464	-0.723	0.252	1.87	-0.264	-0.533
ACTTACGGGTCAACGAGGTGATAGCACGCGTATA	2.98	5.26	4.83	2.19	5.47	3.86	0.952	1.81
AGTCAAAGTTCAGGACGAGGTAACGGAAAGCACG	3.17	4.69	4.86	2.73	2.96	3.79	1.74	1.79
ATCGAATGGTCGACGAGGTGAGTATACACCGTTT	-0.00631	0.294	0.526	-0.27	0.305	1.03	0.408	-0.381
GCATATAGGTAATCCAAGGTGAAAGTCCGATTGT	0.964	0.387	0.453	0.551	0.399	4.57	1.35	0.0892
TAGCCTAGGTCATTCAGGGGCCATTATAGAAAGC	3.54	6.28	4.48	2.04	3.12	3.69	1.13	1.96
CGAACTAGGTCATTGACAGGACATTGAATAGTAA	2.8	4.62	4.56	2.52	2.75	2.9	0.971	1.62
CGTCCAAGGTCAAAGGTCTGTGAAGAGATGACGG	4.1	6.32	6.12	4.3	6.84	4.04	2.11	3.09
ACTAGTTGGTTAGCTGAGGTCACACACAATTCGG	4.12	3.62	3.42	1.62	3.95	4.7	5.36	3.78
CTTGAAAGGTCGGTTGAGGTGAGTATACGGATAA	2.58	2.6	2.68	1.35	2.5	4.93	1.42	0.867
ACAGAGAGGTGAGTGAAGGTAACTCAGCTGGACG	0.91	0.89	1.24	-0.227	0.647	2.59	0.294	-0.548
ATACCAAGGTGATCGTGAGGACGTTGATACTAAC	0.51	0.635	0.393	-0.27	0.264	2.96	1.97	0.714
AGTCAAAGTTCAGGACAAGGTAACGTAAAGCACG	3.29	5.05	5.13	3.14	3.26	4.05	2.59	2.15
CCTACTGGGCCTAAAAGGTCATTGATGCCGATAA	4.24	4.67	3.93	0.753	4.91	3.08	0.544	2.73
ACTATTAGTTGACTTAGGGCCACCGATACGACGC	0.765	0.549	0.739	0.785	0.774	2.48	0.956	0.47

Sequence	PBM binding z-score [1]	PBM binding z-score [2]	PBM binding z-score [3]	PBM binding z-score [4]	PBM binding z-score [5]	PBM binding z-score [6]	PBM binding z-score [7]	PBM binding z-score [8]
CGTCCAAGGTCAAATGTCAGTGAAGAGATGACGG	4.41	6.58	7.15	3.82	6.77	4	2.21	2.75
TCGAGTAGGTTACCAATGGGGCATTCAGCTTTCT	0.636	1.2	0.445	0.401	0.5	0.261	-0.612	-0.59
ACTAGCAGGCCAAGCTTGGGTCACTCAAACAAAG	2.07	2.09	1.49	-0.187	0.849	2.18	0.602	-0.227
CCTAATTGGTCAAGGTCACACACGCTATAGGTAC	4.67	4.73	4.86	2.36	4.64	4.34	4.13	3.38
CGAACGAGGTCAAGGACAGTGAATCTCCGCACGC	4.19	6.33	6.59	4.23	7.03	4.43	3.19	3.5
CCTAGTTGGTCCAGGTCACACACGCTATAGGTAC	3.15	2.68	2.73	1.35	2.64	3.72	3.98	2.54
TGAATGTGGTTAAAGATCAGGGAACGTGGCGTCG	-0.107	0.0115	-0.196	-0.526	0.126	-0.141	-0.0512	-0.00679
ACTAGCAGGCCACGTTTGGGTCACTCAAACAAAG	1.91	2.05	1.58	-0.109	0.813	2.64	1.28	-0.0731
TTACCAAGGTGAAGGTCGTTTATCCCTCTGTAGA	1.99	1.2	1.11	0.869	1.49	2.5	1.18	1.61
TGAATGAGGTTACAAGATCAGGGAACGTTGCAAA	0.458	1.79	1.52	0.127	2.26	2.2	0.329	0.106
CCAGACATGTGAGAAGGTAACTCAGCCTCGATTA	0.158	-0.0792	0.231	0.753	0.09	-0.0389	0.447	0.382
CCTTACGGTTCACTCCAGGTTATAGCATCGGAGT	1.62	1.48	0.86	3.44	1.89	4.66	1.33	3.65
CCTAGTTGGTCAAGGTCAAACACGCTATAGGTAC	4.29	4.69	4.37	2.71	4.76	4.07	3.39	4.52
CGGCCAAGGTCAGAGAGGTCAGTGAATGCCGAGT	5.45	6.22	7.62	3.44	6.21	4.17	2.42	5.9
ATACCAAGATGATCGTGAGGTCGTTGATACTAAC	1.17	0.596	0.434	0.473	0.929	2.39	1.81	2.77
ATCGAAAGGTCGATGAGGTGAGTATACACCGTTT	2.52	3.5	3.32	0.841	3.56	3.75	0.943	1.17
CCTAGCAGGCCGATCTGGGTCACTCAAGGCTTGA	1.59	0.546	0.594	-0.129	0.768	2.97	0.256	-0.162
CCTATTAGTTGACCATAAGGGCGACCGAAGCTCG	1.12	0.591	0.438	0.516	0.491	0.798	0.626	0.694
GCTATTAGTTGAAAGAGCAACCGAATGATTCTCG	-0.533	-0.181	0.242	0.464	0.226	-0.376	-0.896	-0.22

Sequence	PBM binding z-score [1]	PBM binding z-score [2]	PBM binding z-score [3]	PBM binding z-score [4]	PBM binding z-score [5]	PBM binding z-score [6]	PBM binding z-score [7]	PBM binding z-score [8]
ATATGTAGGTTACATCCGGGCCATTCAGGCTATG	0.788	1.35	0.995	0.497	0.936	2.04	0.851	0.406
TCTAGTTGTTCAAAGGTCACACACTCGAAATGCG	5.28	6.3	6.07	2.05	7.19	4.11	2.21	2.78
TGAATGAGGTTATCAGATCAGGGAACGTTGCAAA	0.317	1.62	1.06	0.731	1.99	2.02	0.233	0.273
ATATGTAGGTTAGCTGGGGACATTCAGACTAGGC	1.29	0.981	1.34	0.879	0.737	4.93	2.11	1.3
TCTCGGAGGACACGAAGGTCAGAGCCTTCCAGAG	3.54	3.52	4.07	0.518	2.04	2.66	0.555	1.24
ATCTCTAGGGAACAAGTTCAGTGAAAGAGAGGAC	1.49	0.977	1.13	0.71	0.649	0.823	0.263	2.43
GCAGACAGGTGAAACGCAGGTACCTCAGGGTGGC	-0.353	0.0657	0.145	-0.949	0.343	0.295	-0.722	-0.935
GTACCAAGGTGAGTAGGTCGTTGATGAGTAGGCG	1.15	0.89	0.657	-0.673	0.551	0.995	0.258	0.112
TAGCCTAGGTCAGATCGGCCCAGTATACGCTATA	1.84	2.5	3.35	-0.434	1.35	1.98	-0.12	-0.474
ATCGAAAGGTCGACGAGGTGAATATACACCGTTT	2.97	4.55	3.93	1.7	4.64	4.06	1.54	1.84
CGTCCAAGGTCATAGGAGGTGAGTGAAGACAGAT	4.33	5.74	5.64	3.53	5.36	5.3	2.93	2.82
ATTGAAAGGTCGAAGGTGAGTATACCCACCCGAA	2.54	4.17	3.76	1.26	5.43	2.22	0.13	0.982
ACTAGCAGGCCATGTTTGGGTCACTCAAACAAAG	1.98	2.04	1.42	-0.345	0.614	2.24	1.21	-0.169
AATACAGGGTCACTAGTCCAGAGTAGGTACGAAT	3.23	4.5	4.83	2.7	4.87	3.31	1.32	2.27
CCTAGTTGGTCAGGAGGTAACACACCGGATATGA	1.01	0.732	0.881	-0.282	0.455	0.766	0.712	0.75
TCATGTAGATCAAGCAGGTTAAGAAAGCCTGAGT	0.058	0.118	0.0856	0.962	0.48	0.397	-0.412	0.0758
TCATATAGGTAAAGGGGAAAGTCGAACGATATGA	0.241	0.707	0.688	1.39	1.21	0.241	-0.0232	-0.173
TCATATAGGTAAATGCTAGGGGAAAGTCCGATCT	0.135	0.401	0.27	1.85	0.821	0.401	0.433	0.491
